Measured values as given in PubChem BioAssay AID492949 (National Center for Advancing Translational Sciences (NCATS), 2010).
Results filed as inconclusive are left out. A call without a number means that no potency is given here. The source made the active and inactive calls. Calls follow the shape of the dose curve; as a rule, active = well fitted activation curve with a large enough effect; inconclusive = small, poorly fitted or top-dose-only effect; inactive = no such curve, though single readings can be large or run the other way.

Target: Relaxin receptor 1 (Homo sapiens) (UniProt Q9HBX9)
Assay: qHTS Assay for Agonists of the Relaxin Receptor RXFP1: THP1 Hit Validation; also: nearly all actives have a fitted effect of over 60% in size
Text: The relaxin hormone is involved in the variety of biological functions in normal tissues and diseases. The role of relaxin is well-established in female reproduction and parturition, mammary gland and endometrial development, maintenance of myometrial quiescence during pregnancy. Relaxin signaling through its G protein-coupled receptor (GPCR) RXFP1 results in ECM remodeling through regulation of collagen deposition, cell invasiveness, proliferation and overall tissue homeostasis. […] Recombinant human relaxin (rhRlx) is currently being tested in clinical trials as a protective agent in congestive heart failure, in treating severe preeclampsia, and as an anti-fibrotic agent in systemic sclerosis.
Upon relaxin binding RXFP1 activation leads to the activation of adenylate cyclase (AC) via Gs. cAMP will activate PKA, which phosphorylates many signaling proteins. Thus, detection of cAMP increase is an easy and reliable indication of relaxin receptor activation. […] RXFP1 activation was assayed by changes in cAMP levels as detected with a time-resolved fluorescence energy transfer (TR-FRET) cAMP detection kit. […]
This is a cell-based assay for cAMP second messenger response to screen for agonists of the RXFP1 receptor. […] The cells were lysed and the cAMP levels were measured with a TR-FRET cAMP kit. […] The EC50 values were determined from concentration-response data modeled with the standard Hill equation […]
Potency is read from the fitted curve at half-maximal effect.

Relaxin receptor 1 (Homo sapiens), sequence (Q9HBX9 whole entry, looked up): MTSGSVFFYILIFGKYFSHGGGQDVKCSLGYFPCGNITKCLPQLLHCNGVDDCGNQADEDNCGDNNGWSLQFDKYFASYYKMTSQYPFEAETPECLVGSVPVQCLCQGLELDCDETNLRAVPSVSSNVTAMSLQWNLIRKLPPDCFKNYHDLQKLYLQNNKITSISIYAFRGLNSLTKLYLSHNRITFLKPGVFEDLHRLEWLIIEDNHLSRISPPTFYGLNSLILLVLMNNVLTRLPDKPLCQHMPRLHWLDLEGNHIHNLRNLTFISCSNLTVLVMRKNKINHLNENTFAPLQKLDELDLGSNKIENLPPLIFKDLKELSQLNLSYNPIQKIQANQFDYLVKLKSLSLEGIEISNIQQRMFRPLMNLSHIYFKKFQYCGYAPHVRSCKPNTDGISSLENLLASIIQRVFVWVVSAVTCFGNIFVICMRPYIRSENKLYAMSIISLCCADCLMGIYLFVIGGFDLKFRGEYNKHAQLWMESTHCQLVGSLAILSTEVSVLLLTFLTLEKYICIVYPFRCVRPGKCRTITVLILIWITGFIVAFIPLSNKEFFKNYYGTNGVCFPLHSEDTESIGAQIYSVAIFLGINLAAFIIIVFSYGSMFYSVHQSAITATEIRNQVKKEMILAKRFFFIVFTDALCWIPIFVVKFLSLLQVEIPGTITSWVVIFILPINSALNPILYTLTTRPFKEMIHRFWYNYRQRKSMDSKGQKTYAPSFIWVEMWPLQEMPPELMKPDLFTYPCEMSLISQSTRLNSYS

Compound | Potency
O=c1[nH]c(O)c(N=Nc2ccc([N+](=O)[O-])cc2)c(=O)[nH]1 | 11 µM (active)
CCC(Oc1cc(Cl)ccc1Cl)C(=O)N1CCC2(CC1)OCCO2 (configuration not stated) | inactive
